Screening data deposited in PubChem by National Center for Advancing Translational Sciences (NCATS).
Most compounds without a hit are left out; they make up all but 11% or so of the library.
HCV inhibitor: inhibitors of hepatitis C virus infection; Huh7.5.1 HCVcc-Cre infection, luciferase reporter, 44 h; Potency, µM (series often up to 41.8 µM), for the others: at the top dose activity change, negative = inhibition, usual class: inhibitors; 340,000 compounds, 3.4% hits; AID 651820
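Infectious HCVcc-Cre (~0.5 moi) was added to cells just after compound, with cells seeded 4 h earlier at 1,000 per well. Luciferase activity after 44 h culture reported infection; substrate was incubated 15 min at room temperature before reading.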
Pf growth 96h: inhibits malaria parasite growth, 96 h; 320,000 compounds, 6.9% hits; P. falciparum luciferase reporter growth, 96 h; Potency, µM (titrated, usually from 28.7 µM), for inactives: at the top dose activity change, negative = inhibition, hits mostly inhibitors; AID 504834
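Erythrocytes infected with luciferase-expressing P. falciparum were dispensed at 2% hematocrit and 0.05% parasitemia (final), then incubated with compounds 96 hours at 37 C in 5% CO2. Luminescence after detection reagent addition reported growth.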
Pf growth 48h: P. falciparum growth inhibition at 48 hours (one generation) | Potency, µM (doses to about 28.7 µM), for inactives: at the top dose activity change, negative = inhibition, actives largely listed as inhibitors | P. falciparum luciferase growth in erythrocytes, 48 h | 310,000 compounds, 5.9% hits
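Here the parasites carry a stable luciferase gene and grow inside erythrocytes in Albumax-based RPMI medium with compound for one erythrocytic cycle. Activity is scored as loss of luminescent signal.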
AmpC detergent: inhibitors of E. coli AmpC beta-lactamase with detergent. AmpC hydrolysis of nitrocefin, absorbance 480 nm, 0.01% Triton. 370,000 compounds, 0.041% hits. AID 485294. P00811. Potency, µM (top dose mostly 114 µM), for inactives: at the highest dose activity change, negative = inhibition, most hits filed as inhibitors;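 note: 0% = no-compound wells and -100% = no-enzyme wells; nearly all actives have a fitted effect of over 25% in size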
Target sequence (P00811 whole entry, looked up): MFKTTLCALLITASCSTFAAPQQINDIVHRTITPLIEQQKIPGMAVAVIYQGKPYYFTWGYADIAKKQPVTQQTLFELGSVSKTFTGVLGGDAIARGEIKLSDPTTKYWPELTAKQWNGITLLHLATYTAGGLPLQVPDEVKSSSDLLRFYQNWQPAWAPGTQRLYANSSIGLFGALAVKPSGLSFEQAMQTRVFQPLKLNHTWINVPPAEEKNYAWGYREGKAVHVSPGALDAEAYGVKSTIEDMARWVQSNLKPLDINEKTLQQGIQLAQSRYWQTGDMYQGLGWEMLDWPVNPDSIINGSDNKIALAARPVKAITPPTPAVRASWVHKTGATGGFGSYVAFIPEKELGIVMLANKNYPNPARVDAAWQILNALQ
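AmpC (5.3 nM in the dispensed reagent) in 20 mM phosphate pH 7.0 with 0.01% (detergent screen) or 0.0001% Triton X-100 was preincubated with compounds for 15 min at room temperature. Nitrocefin was then added from an 800 uM solution, and hydrolysis was followed at 480 nm.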
AMA1-RON2 inh: AMA1-RON2 (P. falciparum) interaction inhibition; AlphaScreen AMA1-biotinylated RON2 peptide binding; Potency, µM (top dose mostly 58.2 µM), without a hit: at the highest dose activity change, negative = inhibition, actives largely listed as inhibitors; 360,000 compounds, 0.2% hits; AID 720542;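 note: 0% = vehicle wells and -100% = peptide control; nearly all actives have a fitted effect of over 45% in size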
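AMA1 (3D7) with his tag at 25 nM final met compounds first, then biotinylated RON2 peptide at 25 nM; detection used donor plus acceptor beads, 10 µg/mL apiece, read by AlphaScreen after 30 min at room temperature.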
AmpC no deterg: blocks E. coli AmpC beta-lactamase in detergent-free assay. P00811. AmpC nitrocefin hydrolysis, absorbance 480 nm, 0.0001% Triton. Potency, µM (doses to about 57.1 µM), without a hit: top-dose activity change, negative = inhibition, most hits filed as inhibitors. 330,000 compounds, 0.52% hits. AID 485341;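 note: plate controls were no compound for no effect and no enzyme for full effect; nearly all actives have a fitted effect of over 20% in size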
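AmpC (5.3 nM in the dispensed reagent) in 20 mM phosphate pH 7.0 with 0.01% (detergent screen) or 0.0001% Triton X-100 was preincubated with compounds for 15 min at room temperature. Nitrocefin was then added from an 800 uM solution, and hydrolysis was followed at 480 nm.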
* hit, by the source's call; ? = inconclusive; . = no result given; ! = repeats disagree; [ ] = dose if it differs, or a comment. Calls come from the whole dose curve; as a rule, active = well fitted curve in the direction sought with a large enough effect; inconclusive = small, poorly fitted or top-dose-only effect, or another doubt; inactive = no such curve, though single readings can be large; an effect the other way counts as inactive or inconclusive. Unless noted, % is set by controls: 0 for no effect and ±100 for the full control effect; potency is the fitted concentration of half-maximal effect.

SMILES | HCV inhibitor | Pf growth 96h | Pf growth 48h | AmpC detergent | AMA1-RON2 inh | AmpC no deterg
COc1ccc2sc(N(CCN(C)C)C(=O)/C=C/c3cccs3)nc2c1 | 15.8µM* | ? | 5.3% | 6.2% | -22.6% | 156.3%
Cc1cccc(N/N=C(\C(N)=O)C2=NC(C)(C)Cc3ccccc32)c1 | 11.2µM* | 4.65µM* | 5.86µM* | -9.7% | ? | 27.9%
Cc1cc(Cl)c(OCCCCNC(C)(C)C)c(Br)c1 | 10µM* | 59.6% | -16.8% | ? | . | -5.2%
CN1CCN(Cc2c(F)cccc2Cl)CC1 | 7.0% | ? | 18.9% | -0.1% | 14.1µM* | -4.0%
CCOC(=O)Cc1csc(NC(=O)c2c(O)c3ccccc3n(C)c2=O)n1 | . | 3.2% | 1.1% | -12.8% | . | -8.5%
CCCCCCCN1C(Nc2ccccc2)=NC[C@@H]1Cc1ccccc1 | ? | 5.22µM* | ? | ? | 6.5% | 13.3%
CN([C@@H](C(=O)OC(C)(C)C)c1ccccc1)S(=O)(=O)c1cccc(S(=O)(=O)N(C)[C@@H](C(=O)OC(C)(C)C)c2ccccc2)c1 | 15.5% | 2.08µM* | ? | -9.2% | 13.5% | -21.2%
CCOC(=O)C(CO)(NC(C)=O)C(=O)OCC | -6.4% | 0.928µM* | 4.6% | -3.9% | 17.9% | 2.9%
O=C(NCCc1ccc(Cl)cc1)C1CCC(CNc2nc(=S)[nH]c3ccccc23)CC1 (centres undefined) | 11.2µM* | -0.6% | ? | 4.5% | 63.4% | -29.4%
COc1ccc(NC(=O)c2oc3ccccc3c2NC(=O)Cc2cccs2)cc1 | . | . | . | -8.5% | . | .
CCCCC(=O)Nc1nnc(S(=O)(=O)N(C)Cc2ccc(Cl)cc2)s1 | . | . | . | 14.2% | . | .
COc1ccccc1CCNC(=O)CC1C(=O)NCCN1CCCc1ccccc1 (centres undefined) | -3.2% | 9.1% | ? | 7.1% | 21.4% | 182.6%
COC(=O)C1=C(c2ccc(-c3ccccc3)c(F)c2)C[C@@H]2CC[C@H]1N2C(=O)NCc1cc(C)oc1C(F)(F)F | ? | ? | 2.33µM* | 11.6% | -4.0% | -16.8%
COC(=O)COc1nsnc1N1CCOCC1 | 12.0% | . | 5.2% | 4.2% | 31.8% | -7.5%
COc1ccccc1NC(=S)NC(=O)c1c(-c2ccccc2Cl)noc1C | ? | 22.4% | ? | -5.8% | 66.5% | -6.8%
Cc1cc(OC(=O)CCCNC(=O)OC(C)(C)C)c2c3c(c(=O)oc2c1)CCC3 | ? | 0.0% | -1.9% | ? | -4.8% | 11.1%
COC(=O)c1ccc(NC(=O)CCN2CCN(Cc3ccccc3)CC2)cc1 | 0.2% | -26.7% | 13.1µM* | ? | 9.2% | -14.1%
CCCCC(=O)N1CCN(c2nc3ccc(Br)cc3s2)CC1 | 11.2µM* | 18.0% | 48.3% | -7.2% | -3.8% | 142.3%
Clc1ncnc2c1oc1ccccc12 | ? | ? | 126.6% | 0.6% | 3.1% | 0.282µM*
CC(=O)N1CCN(c2nc3ccc(Br)cc3s2)CC1 | 8.4% | 67.5% | 84.7% | -6.9% | 5.6% | 56.2%
C/C(=N\NC(=O)C1(C)CC1(Br)Br)c1cccc(NC(=O)C(C)(C)C)c1 (centres undefined) | -4.6% | ? | 8.6% | -11.1% | -0.6% | -19.7%
NC(=O)c1cn(-c2ccccc2)nc1-c1cccnc1 | 8.3% | 18.3% | 14.2% | 2.5% | 3.5% | -2.7%
COc1ccc2nc(N(CCN(C)C)C(=O)/C=C/c3cccs3)sc2c1 | ? | ? | ? | 0.1% | -16.3% | 125.5%
Cc1nn(-c2cc(N3CCCCCC3)ccc2[N+](=O)[O-])c(=O)c2ccccc12 | 12.6µM* | . | ? | ? | -19.1% | -34.8%
COc1cc(NC(=O)CSc2nc3nc(C)c(Cc4ccccc4Cl)c(C)n3n2)cc(OC)c1 | . | . | . | -4.4% | . | .
COCCNCCCCOc1ccc(Br)cc1C | 10µM* | ? | -22.2% | ? | ? | 16.3%
CC1=C(c2ccc(Cl)cc2)S(=O)(=O)N=C1N1CCN(c2cccc(C(F)(F)F)c2)CC1 | . | . | . | -5.6% | . | .
